The values that follow come from PubChem BioAssay (NCATS).

Results filed as inconclusive are left out. The source made the active and inactive calls. Calls come from the whole dose curve; as a rule, active = well fitted curve in the direction sought with a large enough effect; inconclusive = small, poorly fitted or top-dose-only effect, or another doubt; inactive = no such curve, though single readings can be large; an effect the other way counts as inactive or inconclusive.

Test [1] concerns the target N-terminal Xaa-Pro-Lys N-methyltransferase 1 (Homo sapiens) (UniProt Q9BV86). Nature of the test: qHTS Assay for Inhibitors of N-terminal methyltransferase 1 (NTMT1): LOPAC validation of the NTMT1 SAHH-coupled ThioGlo3 Assay (AID 1347143).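 Note: SAH from peptide methylation measured as thiol fluorescence via SAHH coupling and ThioGlo3; nearly all actives have a fitted effect of over 70% in size.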 The gist of the method:
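NTMT1 125nM + cpds (various conc.), 1 min RT; add SAM 100uM/SAHH 10uM/ThioGlo3 15uM (addition mix). SAHH-coupled thiol detection, Ex340/Em450, t0 and 30 min RT; signal normalized to background. LOPAC 1280-cpd pilot.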
(qHTS replaces the single test concentration by a dilution series.)

The nature of test [2]: qHTS of pediatric cancer cell lines to identify multiple opportunities for drug repurposing: Confirmatory screen for control Hh wild type fibroblast cells (AID 1347121). Note: nearly all actives have a fitted effect of over 70% in size. The method in brief: (§1)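 Cells (500-1,000/well) rested 5 h, then received compounds for 48 h; metabolically active cells were measured by CellTiter-Glo luminescence. Final concentrations spanned up to 46 µM (MIPE, 11-point) or 0.59 nM-46 µM (NPC, 8-point) in primary screens, 11-point in follow-ups.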

The nature of test [3]: qHTS of pediatric cancer cell lines to identify multiple opportunities for drug repurposing: Confirmatory screen for U-2 OS cells (AID 1347122). Note: nearly all actives have a fitted effect of over 65% in size. The gist of the method:
as §1

A short description of test [4]: qHTS of pediatric cancer cell lines to identify multiple opportunities for drug repurposing: Confirmatory screen for Rh41 cells (AID 1347123).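 Note: 48 h compound exposure; nearly all actives have a fitted effect of over 60% in size.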 The gist of the method: as §1
The nature of test [5]: qHTS of pediatric cancer cell lines to identify multiple opportunities for drug repurposing: Confirmatory screen for Rh18 cells (AID 1347125). Note: nearly all actives have a fitted effect of over 55% in size. The method in brief:
as §1

The nature of test [6]: qHTS of pediatric cancer cell lines to identify multiple opportunities for drug repurposing: Confirmatory screen for Rh30 cells (AID 1347126). Note: nearly all actives have a fitted effect of over 55% in size. The gist of the method: as §1
Test [7] can be described thus: qHTS of pediatric cancer cell lines to identify multiple opportunities for drug repurposing: Confirmatory screen for OHS-50 cells (AID 1347128).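 Note: compound exposure lasted 48 h at 37 degrees C; nearly all actives have a fitted effect of over 55% in size.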 The method in brief: as §1
The nature of test [8]: qHTS of pediatric cancer cell lines to identify multiple opportunities for drug repurposing: Confirmatory screen for SK-N-SH cells (AID 1347129).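 Note: cells exposed to compound for 48 h before viability read; nearly all actives have a fitted effect of over 60% in size.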 The method in brief:
as §1

Test [9] concerns Zika virus NS2B-NS3 protease. Nature of the test: Primary screen GU AMC qHTS for Zika virus inhibitors (AID 1347154). Note: nearly all actives have a fitted effect of over 70% in size. The method in brief:
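Fluorogenic AMC-substrate cleavage by noncovalent NS2B-NS3 protease complex (25 nM, pH 8.0 Tris buffer with Tween 20) followed for 15 minutes at room temperature (~20% conversion). Percent inhibition from ex340/em450 signal change, fitted by 4-parameter Hill equation.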

Test [10] in a line: qHTS of pediatric cancer cell lines to identify multiple opportunities for drug repurposing: Confirmatory screen for RD cells (AID 1347124).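 Note: cells exposed to compound for 48 h before viability readout; nearly all actives have a fitted effect of over 65% in size.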 The method in brief: as §1
Test [11] is described as follows: qHTS of pediatric cancer cell lines to identify multiple opportunities for drug repurposing: Confirmatory screen for Saos-2 cells (AID 1347127). Note: nearly all actives have a fitted effect of over 60% in size. The settings on record: Saos-2 osteosarcoma cell viability. The gist of the method: as §1
Potency is the fitted concentration of half-maximal effect.

Sequence of N-terminal Xaa-Pro-Lys N-methyltransferase 1 (Homo sapiens) (Q9BV86 whole entry, looked up): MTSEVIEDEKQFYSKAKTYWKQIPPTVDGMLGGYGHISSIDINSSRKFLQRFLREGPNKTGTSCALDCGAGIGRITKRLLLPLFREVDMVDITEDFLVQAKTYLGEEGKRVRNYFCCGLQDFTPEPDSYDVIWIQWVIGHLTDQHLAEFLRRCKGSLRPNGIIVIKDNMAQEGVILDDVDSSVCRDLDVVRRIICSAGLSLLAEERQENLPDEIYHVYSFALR

For the compound `CNc1ncnc2c1ncn2[C@@H]1O[C@H](CO)C(O)[C@H]1O` (some centres not stated), the Potency entry in [1] is “inactive”.

Regarding `C=C/C(C)=C/[C@@]1(C)SC(=O)C(C)=C1O`, the Potency entry in test [1] was “inactive”.

Regarding `Nc1ccc([N+](=O)[O-])cc1O`, the Potency result in test [2], in test [3], in test [4], in test [5], in test [6] and in test [7] was “inactive” each time. Moreover, the Potency result in test [8] and in test [9] was “inactive” in each case.

In the case of `NCC1OC(OC2C(O)[C@@H](OC3C(O)C(N)CC(N)C3OC3OC(CO)C(O)C(O)C3N)O[C@@H]2CO)C(N)C(O)C1O` (some centres not stated), the Potency entry in [1] is “inactive”.

Consider `COc1cccc2c1C(=O)c1c(O)c3c(c(O)c1C2=O)C[C@@](O)(C(=O)CO)C[C@@H]3O[C@H]1C[C@H](N)[C@H](O[C@@H]2CCCCO2)[C@H](C)O1`, for which the Potency was 2.93 µM (active) in [4], 5.85 µM (active) in [6] and 2.35 µM (active) in test [8].

Take `CCCSc1ccc2nc(NC(=O)OC)[nH]c2c1`: the Potency entry in [2] and in test [9] was “inactive” throughout. In addition, the Potency was 1 µM (active) in test [3]; 1.12 µM (active) in [4]; 2.51 µM (active) in test [10]; 1.58 µM (active) in [11]; 2.51 µM (active) in test [7]; 6.31 µM (active) in test [8].

On to `Nc1nc(SCc2ccc([N+](=O)[O-])cc2)c2ncn([C@@H]3O[C@H](CO)C(O)[C@H]3O)c2n1` (some centres not stated), for which, in test [1], the Potency result is “inactive”.

Consider `OCC1O[C@H]([S-])C(O)[C@@H](O)[C@@H]1O.[Au+]` (some centres not stated), for which the Potency result in [1] was “inactive”.

On to `COc1cccc(C(=O)NCCN2CCN(c3ccc(Cl)cc3)CC2)c1`, for which the Potency entry in test [1] was “inactive”.

Take `O=[N+]([O-])c1ccc(CSc2ncnc3c2ncn3[C@@H]2O[C@H](CO)C(O)[C@H]2O)cc1` (some centres not stated): the Potency entry in test [1] was “inactive”.

Turning to `CN(C)C(N)=NCCC[C@H](N)C(=O)O`, in [1], the Potency result is “inactive”.

In the case of `Oc1ccccc1O`, in [1], the Potency is 44.7 µM (active).

Regarding `c1ccc(-c2ccccn2)nc1`, the Potency result in [1] is “inactive”.

Regarding `CN1CCc2cccc3c2C1Cc1ccc(O)c(O)c1-3` (configuration not stated), in test [1], the Potency is 20 µM (active).

For the compound `C[C@H](Cc1ccccc1)Nc1ncnc2c1ncn2[C@@H]1O[C@H](CO)C(O)[C@H]1O` (some centres not stated), in test [1], the Potency entry was “inactive”.

Regarding `COC(=O)c1nc(Cl)c(Cl)nc1N`, the Potency was 2.61 µM (active) in [3]; 1.31 µM (active) in test [4]; 2.61 µM (active) in test [10]; 20.8 µM (active) in test [5]; 16.5 µM (active) in test [6]; 2.61 µM (active) in [11]. Also, the Potency in test [7] was 18.5 µM (active); in test [8] it was 4.69 µM (active); in test [9] it was 10 µM (active).

As to `N=C1N=C(N)c2cc3ccccc3cc21`, the Potency is 30.2 µM (active) in test [4]; 47.9 µM (active) in test [6]; 42.7 µM (active) in test [7]; 38.2 µM (active) in test [8]; 23.3 µM (active) in test [9]. Also, the Potency result in test [10] was “inactive”.

Regarding `NCCCCC(=O)O`, the Potency entry in test [1] is “inactive”.

With `[O-][n+]1ccccc1SSc1cccc[n+]1[O-]`, the Potency entry in test [2], in [10] and in test [9] was “inactive” each time. Further, the Potency is 1.82 µM (active) in test [11] and 3.23 µM (active) in test [8].

On to `CCCCC#Cc1nc(NC)c2ncn([C@@H]3O[C@H](CO)[C@@H](O)C3O)c2n1` (some centres not stated), for which, in [1], the Potency was 39.8 µM (active).

For the compound `Nc1nc(Cl)nc2c1ncn2[C@@H]1O[C@H](CO)C(O)[C@H]1O` (some centres not stated), in test [1], the Potency result was “inactive”.

On to `Oc1c(Br)cc(Br)c2cccnc12`, for which the Potency in [3] was 14.7 µM (active). Moreover, the Potency entry in test [5], in test [7] and in test [9] was “inactive” each time.

Take `COc1ccc(NC(=O)/C=C/c2ccc(Cl)cc2)cc1`: in test [1], the Potency entry was “inactive”.

In the case of `CCOC(=O)c1ccccc1O`, the Potency result in test [2], in test [3], in test [4], in test [7], in test [8] and in test [9] was “inactive” in each case.

Consider `Nc1nc(Nc2ccccc2)nc2c1ncn2[C@@H]1O[C@H](CO)C(O)[C@H]1O` (some centres not stated), for which, in test [1], the Potency is 39.8 µM (active).

For the compound `NC[C@H]1O[C@@H](n2cnc3c(N)ncnc32)[C@H](O)[C@@H]1O`, the Potency result in test [1] is “inactive”.

Turning to `C[N+](C)(C)CCOP(=O)(O)OP(=O)([O-])OC[C@H]1O[C@@H](n2ccc(N)nc2=O)[C@H](O)C1O` (some centres not stated), in test [1], the Potency entry was “inactive”.

On to `O=C1NC(O)=NC1(c1ccccc1)c1ccccc1`, for which, in test [1], the Potency entry was “inactive”.

Consider `Cc1cc2c(cc1Cl)N(C(=O)Nc1ccc(Oc3cccnc3C)nc1)CC2`, for which the Potency in test [1] was 8.91 µM (active).

For the compound `CC(C)(C)NCC(O)COc1nsnc1N1CCOCC1` (configuration not stated), the Potency result in [1] is “inactive”.

Consider `CC[C@@H](C)[C@H]1O[C@]2(CC[C@@H]1C)C[C@@H]1C[C@@H](C/C=C(\C)[C@@H](O[C@H]3C[C@H](OC)[C@@H](O[C@H]4C[C@H](OC)[C@@H](O)[C@H](C)O4)[C@H](C)O3)[C@@H](C)/C=C/C=C3\CO[C@@H]4[C@H](O)C(C)=C[C@@H](C(=O)O1)[C@]34O)O2`, for which, in test [1], the Potency result was “inactive”.

With `CCOC(=O)N1CCN(/[N+]([O-])=N/Oc2ccc([N+](=O)[O-])cc2[N+](=O)[O-])CC1`, the Potency in test [1] is 28.2 µM (active).

Turning to `CN(C)c1ccc(C(=C2C=CC(=[N+](C)C)C=C2)c2ccccc2)cc1`, the Potency in test [2] is 0.737 µM (active); in test [4] it was 0.414 µM (active); in test [10] it was 1.31 µM (active); in test [5], 1.04 µM (active); in test [6], 0.104 µM (active); in test [11], 0.522 µM (active). Also, the Potency in test [7] is 2.61 µM (active); in test [8], 1.32 µM (active). Further, the Potency entry in test [9] was “inactive”.
